Screening data (PubChem BioAssay)
A selection: hits, their analogues and other compounds. The true share with any hit is near 3.1%.
VDR inh: Inhibitors of the vitamin D receptor (VDR): qHTS; Vitamin D3 receptor (Homo sapiens), P11473; VDR-SRC2-3 peptide fluorescence polarization, 2 h; Potency, µM, usual class: inhibitors; 400,000 tested, 0.93% active; AID 504847, 2011
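The screen uses fluorescence polarization to detect compounds that interfere with recruitment of the SRC2-3 coactivator peptide to VDR; plates are read after 2 h at room temperature.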
TSHR antag: Antagonists of the Thyroid Stimulating Hormone Receptor: HTS campaign. Thyrotropin receptor (Homo sapiens), P16473. 330,000 tested, 0.2% active. activity change, negative = inhibition, % at 11.5 µM. TSHR-expressing cells, TSH-stimulated cAMP HTRF, 2 h; stronger effect = lower value. AID 504810, 2011;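 active means activity change below a set negative limit, meaning inhibition stronger than a set level, cut at about -70% in these data; inconclusive means activity change between two set negative limits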
Target sequence (P16473 whole entry, looked up): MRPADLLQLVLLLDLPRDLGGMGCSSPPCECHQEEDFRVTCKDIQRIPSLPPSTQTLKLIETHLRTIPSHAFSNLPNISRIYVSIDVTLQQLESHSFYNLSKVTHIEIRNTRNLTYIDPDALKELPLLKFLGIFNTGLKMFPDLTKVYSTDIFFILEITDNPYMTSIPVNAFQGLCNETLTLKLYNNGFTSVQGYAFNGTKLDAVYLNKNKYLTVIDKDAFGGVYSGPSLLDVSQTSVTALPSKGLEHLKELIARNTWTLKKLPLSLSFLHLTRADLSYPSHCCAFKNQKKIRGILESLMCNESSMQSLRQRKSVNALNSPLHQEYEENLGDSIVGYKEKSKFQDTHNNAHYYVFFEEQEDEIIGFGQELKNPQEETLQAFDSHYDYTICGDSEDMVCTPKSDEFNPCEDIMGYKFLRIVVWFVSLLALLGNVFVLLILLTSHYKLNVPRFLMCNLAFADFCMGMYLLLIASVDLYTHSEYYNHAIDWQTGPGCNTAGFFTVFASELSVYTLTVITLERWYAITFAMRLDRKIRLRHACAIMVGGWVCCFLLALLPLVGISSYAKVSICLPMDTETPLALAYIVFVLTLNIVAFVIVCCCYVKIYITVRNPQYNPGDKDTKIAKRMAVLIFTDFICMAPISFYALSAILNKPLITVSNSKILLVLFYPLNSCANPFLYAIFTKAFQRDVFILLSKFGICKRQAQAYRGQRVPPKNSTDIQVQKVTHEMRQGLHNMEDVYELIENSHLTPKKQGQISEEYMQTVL
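TSHR-expressing cells were treated with compounds, then stimulated with TSH at EC80 (4nM final) for 2 hours at 37 deg C. Cellular cAMP was measured by HTRF competition between lysate cAMP and cAMP-d2 for a cryptate-labelled anti-cAMP antibody.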
TSG101-PTAP inh: qHTS Assay for Iinhibitors of HIV-1 Budding by Blocking the Interaction of PTAP/TSG101 | Tumor susceptibility gene 101 protein (Homo sapiens), Q99816 | Fluorescence polarization, FITC-PTAP peptide / Tsg101 binding | Potency, µM (top dose mostly 115 µM), actives largely listed as inhibitors | 340,000 tested, under 10 active; active means well fitted inhibition curve with a large enough effect in the main read-out, with a control signal flat, not every such curve was filed as active; inconclusive means small, poorly fitted or top-dose-only effect, or effect the other way, or a change in a side signal; inactive means no such curve, though single readings can be large or run the other way
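Fluorescence anisotropy tracks displacement of a FITC-tagged PTAP peptide (50 nM) from the Tsg101 binding domain (10 uM), following a 20 min room-temperature incubation at pH 7.5.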
uPA surface inh: qHTS for Inhibitors of Cell Surface uPA Generation | 330,000 tested, 0.31% active | Potency, µM (doses to about 38.3 µM), actives largely listed as inhibitors | cell surface uPA generation assay, qHTS; active means well fitted inhibition curve with a large enough effect; inconclusive means small, poorly fitted or top-dose-only effect; inactive means no such curve, though single readings can be large or run the other way; tested in mouse RAW 264.7 cells; further: nearly all actives have a fitted effect of over 55% in size
PLK1 PBD inh: qHTS for Inhibitors of PLK1-PDB (polo-like kinase 1 - polo-box domain): Primary Screen. Plk1 PBD binding of FITC phosphopeptide, fluorescence polarization. Potency, µM, actives largely listed as inhibitors. 360,000 tested, 2.8% active. AID 720504, 2013; further: series mostly up to about 57 µM; nearly all actives have a fitted effect of over 65% in size
Numbers stand for hits; . = inactive; ? = inconclusive; / = not tested or not shown; ! = not active in a repeat. Unless noted, the call rests on the fitted dose curve; in most records, active means well fitted curve in the direction sought with a large enough effect; inconclusive means small, poorly fitted or top-dose-only effect, or another doubt; inactive means no such curve, though single readings can be large; an effect the other way counts as inactive or inconclusive.

SMILES	VDR inh	TSHR antag	TSG101-PTAP inh	uPA surface inh	PLK1 PBD inh
COc1ccc(CN(C)C(=O)CCNS(=O)(=O)c2ccccc2)c(OC)c1	/	/	/	/	.
C/C(=N\NS(=O)(=O)c1ccc(Br)cc1)c1ccncc1	?	.	.	.	5.32µM
CCOc1ccc(-c2cc(NC(=O)Nc3cccc(C(C)=O)c3)c(C(=O)OC)s2)cc1	.	/	/	/	/
Fc1ccc(-c2nn3c(C4COc5ccccc5O4)nnc3s2)cc1 (stereo not drawn)	?	.	.	.	21µM
S=c1[nH]nc(COc2ccccc2)n1/N=C/c1c(Cl)cccc1Cl	.	.	.	.	?
Cc1ccc(NC(=O)CN(C)C(=O)Cc2c(Cl)cccc2Cl)cc1	.	.	.	.	.
Cc1cccc(N2CCN(C(=O)C3CCN(C(=O)c4cc5sccc5n4C)CC3)CC2C)c1 (stereo not drawn)	.	/	/	/	/
Cc1cccc(NC(=S)N/C(=N/S(=O)(=O)c2ccccc2)c2ccccc2)c1	89.1µM!	.	.	.	23.8µM
CC(NC(=O)c1ccccc1NC(=O)c1nsc2ccccc12)c1ccccc1 (stereo not drawn)	.	/	/	/	/
COc1cccc(C(c2c(C)[nH]n(-c3ccccc3)c2=O)c2c(C)[nH]n(-c3ccccc3)c2=O)c1OC	?	.	.	.	11.9µM
CC1=C/C(=C/N(C)c2ccccc2)C(=O)S1	?	.	.	.	26.7µM
CCCCCCCCCCCC1=C(O)C(=O)C=C(O)C1=O	?	/	.	.	29.9µM
CC(C)(C)c1ccc(C(=O)NC(=O)COC(=O)c2ccco2)cc1	.	.	.	.	.
Cc1c(C(=O)N2CCN(c3ccc(C(F)(F)F)cn3)CC2)oc2ccccc12	.	.	.	.	30µM
CC(C)C(=O)Nc1ccc(NC(=O)c2ccc3c(c2)OCO3)cc1	.	.	.	.	.
O=C(Cn1cc(S(=O)(=O)c2ccccc2)c(=O)c2cc3c(cc21)OCO3)Nc1ccc(Cl)cc1	.	/	/	/	/
CCC(=O)Nc1sc(Cc2ccc3c(c2)OCO3)c(C)c1C(N)=O	?	.	.	.	21µM
Oc1ccc(COC2CCN(Cc3ccccc3)C2)c2cccnc12 (stereo not drawn)	/	.	/	/	/
CS(=O)(=O)N(CC(=O)N1CCOCC1)c1cccc(F)c1	.	-93	.	.	.
C=CCN1C(=O)C(C)(C)N(C(C)=O)c2ccccc21	.	.	.	.	.
CCOC(=O)/C(=C/c1ccc(OC(=O)c2ccccc2)cc1)C(C)=O	?	.	.	.	5.32µM
O=C1/C(=C2\C(=O)N(Cc3ccc(F)cc3)c3ccccc32)SC(=S)N1CCS(=O)(=O)O	?	.	.	.	21µM
COCCNC(=S)NNc1ccccc1[N+](=O)[O-]	?	.	.	.	15µM
O=C(O)Cn1c(C(=O)Nc2nc(-c3ccccc3Cl)cs2)cc2ccccc21	56µM	/	/	/	/
Cc1cccc(NC(=O)CSc2c3c(nc4ccccc24)CCC3)n1	.	.	.	.	.
SMILES	VDR inh	TSHR antag	TSG101-PTAP inh	uPA surface inh	PLK1 PBD inh
CC(C)(C)c1ccc(S(=O)(=O)/N=C2\C=C(NS(=O)(=O)c3ccccc3)C(=O)c3ccccc32)cc1	?	.	.	.	13µM
O=C(CCCCn1c(=O)c2ccccc2n(CC(=O)Nc2ccc(F)cc2F)c1=O)NCc1ccccc1Cl	.	/	/	/	/
CC(=O)c1cccc(NC(=O)CN2C(=O)CN(C)C(=O)c3ccccc32)c1	.	/	/	/	/
CSc1ncccc1C(=O)Nc1ccc(OC(F)(F)F)cc1	.	.	.	.	33.6µM
COc1cc(CN2CCC(C(=O)NC(c3ccc(-c4ccccc4)cc3)c3cnccn3)CC2)cc(OC)c1 (stereo not drawn)	/	/	/	/	.
COc1ccccc1NS(=O)(=O)c1cc(NC(=S)NCCN2CCOCC2)ccc1N1CCOCC1	79µM	.	.	.	5.3µM
O=C1CC(c2ccccc2)CC(O)=C1C=Nc1ccccc1O (stereo not drawn)	.	.	.	?	.
COc1cccc(-n2nnc3c(sc4nc(C)cc(C)c43)c2=O)c1	.	/	/	/	/
CCC(C)c1cc([N+](=O)[O-])cc([N+](=O)[O-])c1OC(=O)OC(C)C (stereo not drawn)	11µM	/	/	/	/
O=C(NCC1CCCO1)C(=O)N/N=C/c1ccccc1C(=O)O (stereo not drawn)	.	.	.	.	26.7µM
COc1ccc(NC(=O)CSc2nc(-c3cc(OC)c(OC)c(OC)c3)[nH]c2-c2ccc(F)cc2)cc1	.	/	/	/	/
CCOc1cc(C2C(C#N)=C(N)OC(C)=C2C(C)=O)cc(Br)c1O (stereo not drawn)	.	.	?	.	24µM
O=C(Nc1c(-c2ccc(F)cc2)nc2ccccn12)c1ccccc1F	.	/	/	/	/
CCCCCCc1c(O)c2ccccc2[nH]c1=O	.	.	.	.	.
Cc1ccc(Cc2c[nH]c(=S)s2)cc1	.	.	.	.	6.7µM
CC1CCN(CCCCOc2ccccc2Br)CC1	.	.	.	.	.
Cc1oc2c(c1C(=O)NCc1cccc(Br)c1)C1=NCCN1C=N2	.	/	/	/	/
CC(=O)c1ccc(S(=O)(=O)Nc2ccc(C(=O)N(C)CC(=O)Nc3cccc(C)c3C)cc2)cc1	.	.	.	.	.
CCOn1c(=O)c(-c2ccc(C)cc2)[n+]([O-])c2ccccc21	.	.	.	.	.
O=C(Cc1c[nH]c2ccccc12)NCc1ccc(Cl)cc1	.	.	.	.	.
CCCN1CCCc2cc(CN)ccc21	28.2µM	.	?	.	18.9µM
O=c1c2cc(F)ccc2sn1-c1ccccc1	20µM	.	.	?	1.06µM
O=C(CN1C(=O)C(=O)N(C2CCCC2)C1=O)Nc1ccc(OC(F)F)cc1	.	.	.	.	.
COc1cccc(OCc2nnc(SCc3cc(=O)[nH]c4ccccc34)o2)c1	.	.	.	.	24µM
Cc1ccccc1Nc1nn2c(=O)c3ccc(C(=O)NCC(C)c4ccccc4)cc3nc2s1 (stereo not drawn)	.	/	/	/	/
SMILES	VDR inh	TSHR antag	TSG101-PTAP inh	uPA surface inh	PLK1 PBD inh
CCCCCCCCN1C(=O)[C@H](CC(=O)NCCC(C)C)C[C@@]2(C(=O)OCC)CCCC=C12	/	/	/	/	.
N#C/C(=C\C=C\c1ccccc1)C(=O)NCc1cccnc1	?	.	.	.	23.8µM
COc1cccc(N=Cc2c[nH][nH]c2=O)c1	?	.	.	.	27µM
COc1cc(NC(=O)c2ccc3c(c2)OCO3)ccc1NC(=O)C(C)C	.	.	.	.	30µM
COC(=O)c1ccc2c(c1)NC(=O)CS2	.	.	.	.	21.2µM
CC(=O)NC(c1ccccc1)c1nc(-c2cccc(F)c2)cs1 (stereo not drawn)	/	/	/	/	.
O=c1[nH]c(=O)n([C@H]2C[C@H](O)[C@@H](CO)O2)cc1C(F)(F)F	.	.	.	.	.
CCc1c(C(=O)Nc2ccccc2)c(C)[nH]c(=S)c1C#N	.	.	.	.	21.2µM
O=C1NC(=O)/C(=C\c2ccc(N3CCOCC3)o2)N1	25.1µM	.	.	.	.
O=C(CSc1cccc[n+]1[O-])Nc1ccccc1Oc1ccccc1	?	.	.	.	29.9µM
COc1cc(/C=C(\C#N)C(N)=O)ccc1OS(=O)(=O)c1ccc(C)cc1	?	.	.	.	?
